According to PubChem BioAssay AID1347420 (Sanford-Burnham Center for Chemical Genomics, 2020):
Several values for one entry are separate records, joined by “and”; a condition that tells them apart may be missing. Equal values may be shown once. Out of some 1,300 compounds screened, about 980 (75%) were called active. About 4% were inconclusive and are not listed. The list shows a part of the results. Values without a mark were called inactive.

biological target: Sulfhydryl oxidase 1 (Homo sapiens) (UniProt O00391); test: QSOX1 enzyme inhibitors, primary screen, biochemical, HyperBlu H2O2 luminescence, HTS (AID 1347420); conditions: recombinant QSOX1, HyperBlu H2O2 luminescence; at 12.5 µM; active compounds read high; active = any value above zero; also: values above 100% were filed as inconclusive
Sequence (O00391 whole entry, looked up): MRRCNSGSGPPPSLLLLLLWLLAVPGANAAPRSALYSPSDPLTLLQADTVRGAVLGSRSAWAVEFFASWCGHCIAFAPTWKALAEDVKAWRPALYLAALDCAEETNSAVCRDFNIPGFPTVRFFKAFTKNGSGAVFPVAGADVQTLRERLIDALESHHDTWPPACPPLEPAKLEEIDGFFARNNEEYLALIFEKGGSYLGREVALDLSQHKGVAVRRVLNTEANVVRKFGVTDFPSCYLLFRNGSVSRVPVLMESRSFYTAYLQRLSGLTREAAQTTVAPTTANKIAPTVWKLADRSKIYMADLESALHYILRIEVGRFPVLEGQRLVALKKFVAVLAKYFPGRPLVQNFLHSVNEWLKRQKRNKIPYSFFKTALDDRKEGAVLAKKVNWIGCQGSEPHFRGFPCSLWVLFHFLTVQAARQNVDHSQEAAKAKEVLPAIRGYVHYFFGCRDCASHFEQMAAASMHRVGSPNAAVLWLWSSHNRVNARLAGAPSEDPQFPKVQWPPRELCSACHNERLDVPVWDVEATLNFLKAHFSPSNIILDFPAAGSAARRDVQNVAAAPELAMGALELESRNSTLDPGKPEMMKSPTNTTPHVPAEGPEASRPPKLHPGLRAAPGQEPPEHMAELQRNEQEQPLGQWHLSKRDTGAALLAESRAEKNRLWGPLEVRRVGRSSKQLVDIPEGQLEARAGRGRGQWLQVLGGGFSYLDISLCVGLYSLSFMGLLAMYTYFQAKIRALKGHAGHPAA

Structure (SMILES) | inhibition
CCCOc1ccccc1-c1nc2n[nH]nc2c(=O)[nH]1 | 15.8% (active)
NC[C@@H]1O[C@H](c2ccccc2)Cc2c1ccc(O)c2O | 71.1% (active)
CC(/C=C/c1cccc(Oc2ccc(F)cc2)c1)N(O)C(N)=O (stereo not given) | 17.2% (active)
COc1ccccc1N1CCN(CCCNc2cc(=O)n(C)c(=O)n2C)CC1 | 22% (active)
Nc1nc(N)c2nc(-c3ccccc3)c(N)nc2n1 | -11.2%
Cc1ccc(S(=O)(=O)/C=C/C#N)cc1 | 10.5% (active)
NC[C@H](O)c1ccc(O)c(O)c1 | 55.1% (active)
CC(C)NCC(O)c1ccc(NS(C)(=O)=O)cc1 (stereo not given) | 4.1% (active)
CN=C(N)NCCC[C@H](N)C(=O)O | 1.3% (active)
COc1ccc(NC(=O)c2ccc(-c3ccc(-c4noc(C)n4)cc3C)cc2)cc1N1CCN(C)CC1 | 3.7% (active)
CCOC(=O)C(C)Oc1cccc2c(=O)n(CC(=O)Nc3ccc4c(c3)OCCO4)ccc12 (stereo not given) | 9.3% (active)
N=C(N)SCCc1cnc[nH]1 | -0.5%
Cc1ccc(Cl)c(Nc2ccccc2C(=O)O)c1Cl | 7.8% (active)
O=C1N=C([O-])CN1/N=C/C1=C[C+]=C(c2ccc([N+](=O)[O-])cc2)O1 | 53% (active)
Fc1cccc(/C=N/N=C/c2cccc(F)c2)c1 | -1.8%
CNCCCC12CCC(c3ccccc31)c1ccccc12 | 1.9% (active)
COc1ccccc1N1CCN(CCN(C(=O)c2ccc(F)cc2)c2ccccn2)CC1 | 27.6% (active)
COc1cc(CC(=O)O)ccc1O | 4.4% (active)
CN(C)CCCC1(c2ccc(F)cc2)OCc2cc(C#N)ccc21 (stereo not given) | 8.6% (active)
NC(N)=NCc1cccc(I)c1 | 0.4% (active)
CCc1cccc2c3c([nH]c12)C(CC)(CC(=O)O)OCC3 (stereo not given) | -6%
NC(Cc1cccc(-c2ccccc2CP(=O)(O)O)c1)C(=O)O (stereo not given) | 5.3% (active)
Nc1ccc2c3c(cccc13)C(=O)NC2=O | 13.7% (active)
N[C@H](C(=O)O)[C@H]1C[C@@H]1C(=O)O | 20.9% (active)
CCn1cc(C(=O)O)c(=O)c2cc3c(cc21)OCO3 | -7.6%
Cc1scc2c1N(C(=O)CN1CCN(C)CC1)c1ccccc1NC2=O | 1.1% (active)
Oc1cc2c(cc1O)CN(C(=S)NCCc1ccc(Cl)cc1)CCC2 | 83.2% (active)
COC(=O)C1=C(C)NC(C)=C(C(=O)OC(C)(C)CN(C)CCC(c2ccccc2)c2ccccc2)C1c1cccc([N+](=O)[O-])c1 (stereo not given) | 21.8% (active)

Structure (SMILES) | inhibition
CC(C)NCC(O)c1ccc(O)c(O)c1 (stereo not given) | 29% (active) and 11.6% (active)
CN(C)CCCO[C@@H]1[C@H]2OC(C)(C)O[C@H]2O[C@@H]1C(O)CO (stereo not given in full) | 14.7% (active)
C1CCC(N=C(NC23CC4CC(CC(C4)C2)C3)N2CCOCC2)CC1 | 8.2% (active)
NC(=S)c1ccc[n+]([C@@H]2O[C@@H](COP(=O)([O-])OP(=O)(O)OC[C@H]3O[C@@H](n4cnc5c(N)ncnc54)C(OP(=O)(O)O)[C@H]3O)C(O)C2O)c1 (stereo not given in full) | 4.8% (active)
CC1C(=O)N(C)C(=O)c2nc[nH]c21 (stereo not given) | 2.6% (active)
NCCC1CCCC(CCN)N1 (stereo not given) | 6.6% (active)
COC(=O)C1=C(C)NC(C)=C(C(=O)OC)C1c1ccccc1[N+](=O)[O-] | 54.9% (active)
CN1CCc2cc(O)c(O)cc2C(c2ccccc2)C1 (stereo not given) | 67.4% (active)
C[C@]12CC[C@@H]3c4ccc(O)cc4CC[C@H]3[C@@H]1CCC2=O | 22.4% (active)
CNc1ncnc2c1ncn2[C@@H]1O[C@H](CO)[C@H](O)C1O (stereo not given in full) | 12% (active)
COC(=O)[C@H]1[C@H]2C[C@@H]3c4[nH]c5cc(OC)ccc5c4CCN3C[C@H]2C[C@@H](OC(=O)c2cc(OC)c(OC)c(OC)c2)[C@@H]1OC | 33% (active)
CCCN1C[C@H](CSC)C[C@@H]2c3cccc4[nH]cc(c34)C[C@H]21 | 31% (active)
O=C(O)C1CCCNC1 (stereo not given) | 13.4% (active)
OC(CCN1CCCCC1)(c1ccccc1)C1CCCCC1 (stereo not given) | -1.3%
CN(C)CCCN1c2ccccc2CCc2ccccc21 | 31.8% (active)
O=C1CC2(CCCC2)CC(=O)N1CCCCN1CCN(c2ncccn2)CC1 | -6.6%
NC(=O)C1=C[N+](=C2OC(COP(=O)(O)OP(=O)([O-])OC[C@H]3O[C@@H](n4cnc5c(N)ncnc54)C(OP(=O)(O)O)[C@H]3O)C(O)C2O)C=CC1 (stereo not given in full) | -12.9%
CC(C)(C)NCC(O)c1cc(O)cc(O)c1 (stereo not given) | 3% (active)
O=c1c(-c2ccc(O)cc2)coc2cc(O)ccc12 | 32.4% (active)
CC(C)CC(NP(=O)(O)O[C@@H]1O[C@@H](C)[C@H](O)[C@@H](O)[C@H]1O)C(=O)NC(Cc1c[nH]c2ccccc12)C(=O)O (stereo not given in full) | 59.4% (active)
N[C@@H](Cc1c[nH]c2ccc(O)cc12)C(=O)O | 45.4% (active)
CCC1C(=O)OCC1Cc1cncn1C (stereo not given) | -0.2%
FC(F)(F)c1ccccc1-n1ccnc1 | -11.4%
COc1cc(N)c(Cl)cc1C(=O)OCCN1CCCCC1 | -7.9%
NCCc1ccc(O)c(O)c1 | 61.7% (active)
CC(O)C(O)[C@H]1CNc2nc(N)[nH]c(=O)c2N1 (stereo not given in full) | -1.8%
S=C(Nc1ccccc1)Nc1nccs1 | 35.5% (active)
